Measured values: PubChem BioAssay AID1159580 (chemical genetic matrix, 2015)
About 2,000 (36%) of roughly 5,500 compounds were called active. Inconclusive results (about 18%) are left out. No stated cut-off is given here; in the data, active means normalized growth mostly below about 0.91 (no sharp cut-off); inconclusive means no clear call, values can overlap the other calls; inactive means mostly above about 0.92. The list shows a part of the results.

Assay: chemical genetic growth profiling, strain panel (AID 1159580);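 further: tested at 20 µM; growth read once vehicle control cultures reached saturation at 30 °C; 1 = growth at the plate median or of vehicle wells; lower values mean less growth of the strain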
Settings: growth OD

Measured: normalized growth

CCOCN(C(=O)CCl)c1c(C)cccc1CC
inactive: S. cerevisiae deletion strains, locus YJR043C, strain POL32, hits give low values 0.983 | S. cerevisiae deletion strains, locus YJR075W, strain HOC1, hits give low values 0.993 | S. cerevisiae deletion strains, locus YKL009W, strain mrt4, hits give low values 0.989 | S. cerevisiae deletion strains, locus YKL068W, hits give low values 0.973 | S. cerevisiae deletion strains, locus YKL085W, strain MDH1 (second series), hits give low values 0.991 | S. cerevisiae deletion strains, locus YKL085W, strain MDH1, hits give low values 0.991 | S. cerevisiae deletion strains, locus YKL160W, strain elf1, hits give low values 0.995 | S. cerevisiae deletion strains, locus YKL190W, strain CNB1, hits give low values 0.983 | S. cerevisiae deletion strains, locus YKR001C, strain vps1, hits give low values 0.986 | S. cerevisiae deletion strains, locus YKR026C, strain gcn3, hits give low values 0.985 | S. cerevisiae deletion strains, locus YKR091W, strain srl3, hits give low values 0.988 | S. cerevisiae deletion strains, locus YLL001W, strain dnm1, hits give low values 0.989 | S. cerevisiae deletion strains, locus YLL026W, hits give low values 0.991 | S. cerevisiae deletion strains, locus YLL041C, strain sdh2, hits give low values 0.988 | S. cerevisiae deletion strains, locus YLR027C, strain aat2, hits give low values 0.976 | S. cerevisiae deletion strains, locus YLR039C, strain RIC1, hits give low values 0.994 | S. cerevisiae deletion strains, locus YLR058C, strain SHM2, hits give low values 0.986 | S. cerevisiae deletion strains, locus YLR102C, strain apc9, hits give low values 0.974 | S. cerevisiae deletion strains, locus YLR221C, strain rsa3, hits give low values 0.981 | S. cerevisiae deletion strains, locus YLR258W, strain gsy2, hits give low values 1.02 | S. cerevisiae deletion strains, locus YLR262C, strain YPT6 (second series), hits give low values 0.969 | S. cerevisiae deletion strains, locus YLR262C, strain YPT6, hits give low values 1.01 | S. cerevisiae deletion strains, locus YLR268W, strain sec22, hits give low values 0.979 | S. cerevisiae deletion strains, locus YLR320W, strain mms22, hits give low values 0.986 | S. cerevisiae deletion strains, locus YLR330W, strain CHS5, hits give low values 0.977 | S. cerevisiae deletion strains, locus YLR342W, strain FKS1 (second series), hits give low values 0.98 | S. cerevisiae deletion strains, locus YLR342W, strain FKS1, hits give low values 0.978 | S. cerevisiae deletion strains, locus YLR357W, strain rsc2, hits give low values 0.961 | S. cerevisiae deletion strains, locus YLR370C, strain arc18, hits give low values 0.995 | S. cerevisiae deletion strains, locus YLR371W, strain rom2, hits give low values 0.963 | S. cerevisiae deletion strains, locus YLR384C, strain iki3, hits give low values 0.98 | S. cerevisiae deletion strains, locus YLR418C, strain cdc73, hits give low values 1.03 | S. cerevisiae deletion strains, locus YML016C, strain PPZ1, hits give low values 0.992 | S. cerevisiae deletion strains, locus YML032C, strain rad52, hits give low values 0.969 | S. cerevisiae deletion strains, locus YML120C, strain ndi1, hits give low values 0.99 | S. cerevisiae deletion strains, locus YML124C, strain tub3, hits give low values 0.972 | S. cerevisiae deletion strains, locus YMR058W, strain fet3, hits give low values 0.988 | S. cerevisiae deletion strains, locus YMR078C, strain ctf18, hits give low values 0.959 | S. cerevisiae deletion strains, locus YMR125W, strain sto1, hits give low values 0.988 | S. cerevisiae deletion strains, locus YMR129W, hits give low values 0.982 | S. cerevisiae deletion strains, locus YMR205C, strain PFK2, hits give low values 0.996 | S. cerevisiae deletion strains, locus YMR223W, strain ubp8, hits give low values 0.984 | S. cerevisiae deletion strains, locus YMR231W, strain pep5, hits give low values 0.981 | S. cerevisiae deletion strains, locus YMR263W, strain SAP30, hits give low values 0.983 | S. cerevisiae deletion strains, locus YMR307W, strain GAS1, hits give low values 1 | S. cerevisiae deletion strains, locus YNL067W, strain RPL9B, hits give low values 0.995 | S. cerevisiae deletion strains, locus YNL071W, strain lat1, hits give low values 0.989 | S. cerevisiae deletion strains, locus YNL128W, strain TEP1, hits give low values 0.978 | S. cerevisiae deletion strains, locus YNL153C, strain GIM3, hits give low values 1 | S. cerevisiae deletion strains, locus YNL209W, strain ssb2, hits give low values 0.998 | S. cerevisiae deletion strains, locus YNL233W, strain BNI4, hits give low values 0.996 | S. cerevisiae deletion strains, locus YNL248C, strain rpa49, hits give low values 0.984 | S. cerevisiae deletion strains, locus YNL250W, strain rad50, hits give low values 0.977 | S. cerevisiae deletion strains, locus YNL271C, strain bni1, hits give low values 0.994 | S. cerevisiae deletion strains, locus YNL298W, strain CLA4, hits give low values 0.968 | S. cerevisiae deletion strains, locus YNL307C, strain MCK1, hits give low values 0.982 | S. cerevisiae deletion strains, locus YNL322C, strain KRE1 (second series), hits give low values 0.98 | S. cerevisiae deletion strains, locus YNL322C, strain KRE1, hits give low values 0.982 | S. cerevisiae deletion strains, locus YNR049C, strain mso1, hits give low values 0.986 | S. cerevisiae deletion strains, locus YNR052C, strain pop2, hits give low values 0.957 | S. cerevisiae deletion strains, locus YOL006C, strain TOP1, hits give low values 1.02 | S. cerevisiae deletion strains, locus YOL012C, strain htz1 0.911 | S. cerevisiae deletion strains, locus YOL147C, strain pex11, hits give low values 0.981 | S. cerevisiae deletion strains, locus YOR001W, strain rrp6, hits give low values 0.969 | S. cerevisiae deletion strains, locus YOR061W, strain CKA2, hits give low values 0.999 | S. cerevisiae deletion strains, locus YOR069W, strain VPS5, hits give low values 0.987 | S. cerevisiae deletion strains, locus YOR070C, strain gyp1, hits give low values 0.98 | S. cerevisiae deletion strains, locus YOR080W, strain dia2, hits give low values 0.975 | S. cerevisiae deletion strains, locus YOR083W, strain WHI5, hits give low values 1 | S. cerevisiae deletion strains, locus YOR106W, strain vam3, hits give low values 1 | S. cerevisiae deletion strains, locus YOR136W, strain idh2, hits give low values 0.98 | S. cerevisiae deletion strains, locus YOR144C, strain elg1, hits give low values 0.961 | S. cerevisiae deletion strains, locus YOR184W, strain ser1, hits give low values 0.986 | S. cerevisiae deletion strains, locus YOR265W, strain rbl2, hits give low values 1 | S. cerevisiae deletion strains, locus YOR270C, strain vph1, hits give low values 1.01 | S. cerevisiae deletion strains, locus YOR290C, strain snf2, hits give low values 1 | S. cerevisiae deletion strains, locus YOR316C, strain cot1, hits give low values 0.978 | S. cerevisiae deletion strains, locus YPL051W, strain arl3, hits give low values 0.99 | S. cerevisiae deletion strains, locus YPL055C, strain LGE1, hits give low values 1 | S. cerevisiae deletion strains, locus YPL078C, strain atp4, hits give low values 0.985 | S. cerevisiae deletion strains, locus YPL106C, strain sse1, hits give low values 1.01 | S. cerevisiae deletion strains, locus YPL240C, strain hsp82, hits give low values 0.995 | S. cerevisiae deletion strains, locus YPL241C, strain CIN2, hits give low values 0.99 | S. cerevisiae deletion strains, locus YPR119W, strain clb2, hits give low values 0.964 | S. cerevisiae deletion strains, locus YPR141C, strain kar3, hits give low values 0.987 | S. cerevisiae deletion strains, locus YPR163C, strain tif3, hits give low values 0.958 | S. cerevisiae deletion strains, locus YPR167C, strain met16, hits give low values 0.987 | S. cerevisiae deletion strains, strain wtn01, hits give low values 0.967 | S. cerevisiae strains, strain wild type, hits give low values 0.993
